Screening data deposited in PubChem by several laboratories.
An excerpt weighted towards active compounds, which were near 3.3% of everything screened.
697 NFkB inh – inhibitors of PMA/ionomycin-induced NF-kB reporter, 697 cells, primary screen, B-cell NF-kB inhibitor project, cell-based, luminescence, uHTS | inhibition, % at 4 µM | AID 435022, 2010 | 697 B-cell NF-kB luciferase reporter, 16 h | hit rate 0.33% among 330,000; in the data active = inhibition above about 35%
Jurkat NFkB inh – inhibitors of induced NF-kB luciferase reporter, primary screen, TCR NF-kB activation inhibitor project, cell-based, luminescence, uHTS; Jurkat, PMA/ionomycin-induced NF-kB luciferase reporter; inhibition, % at 4 µM; hit rate 0.53% among 330,000; AID 435003, 2010; in the data active = inhibition above about 50%
esBAF inh – Bmi1 luciferase reporter increase in mESCs, primary screen, esBAF inhibitor project, mouse ES cells, Bmi1 luciferase knock-in, single point. 24 h; 100% = twice the neutral-well signal. reporter increase, % at 12.5 µM. hit rate 2% among 350,000; in the data active = activation above about 40%;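 note: 0% = median of the plate's neutral control wells and 100% = double that signal; a rise in the Bmi1 reporter signal indicates esBAF inhibition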
Gli-Sufu block – Gli-Sufu pathway antagonists, primary screen, luciferase luminescence, Sufu-KO-LIGHT cells, uHTS. Sufu-KO-LIGHT fibroblasts, Gli luciferase reporter luminescence. inhibition, % at 5 µM. hit rate 0.74% among 340,000;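 active = inhibition above about 55%, limit read from the data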;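 note: 0% = DMSO-treated cells and 100% = wells with medium but no cells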
SMARCA2 act – SMARCA2 (BRM) function activators, primary screen, cell-based, luminescence, high throughput | hit rate 1% among 370,000 | activation, % at 9.1 µM | MG213 cells, MMTV-luciferase reporter, dexamethasone, overnight; in the data active = activation above about 7.8%;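 note: 0% = vehicle wells and 100% = reference activator wells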
SMARCA2 act conf – SMARCA2 (BRM) function activators, confirmation, cell-based, luminescence, triplicate; shares compounds with SMARCA2 act; activation, % at 9.1 µM; hit rate 30% among 3,500; AID 652260, 2013; MG213 cells, MMTV-luciferase with dexamethasone, overnight; MG213 cells expressing E1A, Rb sequestered; DMSO wells 0%, reference activator 100%;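 active = activation above its plate's cutoff, the mean activation of tested wells plus 3 SD, cut at about 7.9% in these data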
GAL4-VP16 Luc – GAL4-VP16 luciferase reporter activation, counter-screen for SMARCA2 (BRM) activator project, cell-based, pG5luc, luminescence, high throughput; activation, % at 9.1 µM; HEK293 GAL4-VP16 pG5luc reporter; scaled: DMSO wells 0%, SAHA wells 100%; shares compounds with SMARCA2 act; hit rate 41% among 3,500;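 active = activation above the solvent-only control well mean plus 3 SD, averaged across control plates, cut at about 5.2% in these data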
* marks the source's active call; other numbers are inactive results; x = no result shown.

SMILES	697 NFkB inh	Jurkat NFkB inh	esBAF inh	Gli-Sufu block	SMARCA2 act	SMARCA2 act conf	GAL4-VP16 Luc
COc1ccc(C2Nc3ccccc3C(=O)N2c2ccc(C)cc2)cc1Cn1cc([N+](=O)[O-])cn1 (configuration not stated)	-94	-49	39	-53	9.8*	2	7.4*
COc1ccc(CCNCCC(=O)Nc2c(C)cc(C)cc2C)cc1OC	1	14	x	5	9.0*	5	1
Cc1cccc(N2CCN(C(=O)c3nn(C)c4c3CS(=O)(=O)c3ccccc3-4)CC2)c1C	-12	-1	2	-2	10*	-2	0
CC1(C(=O)Nc2cnc3ccccc3c2)CCN1Cc1ccc2ccccc2c1 (configuration not stated)	x	x	9	x	12*	-2	1
Cc1ccc(C)c(C(=O)COC(=O)c2cccc(N3C(=O)c4c(C)nc5ccccc5c4C3=O)c2)c1	-43	-27	x	5	14*	1	3
C[C@@H]1CN([C@@H](C)CO)C(=O)Cc2cc(NC(=O)Nc3ccc4c(c3)OCO4)ccc2O[C@H]1CN(C)Cc1ccccc1	x	x	-6	x	x	x	x
CCOc1ccc2nc(NC(=O)C3CCCO3)sc2c1 (configuration not stated)	-169	-119	39	-75	6	x	x
CN(C)CC(=O)Nc1ccc2c(c1)[C@H]1C[C@H](CC(=O)NCCN3CCCCC3)O[C@H](CO)[C@H]1O2	x	x	6	x	x	x	x
CCN1CCN(c2ccc(NC(=O)c3cccc(F)c3)cc2Cl)CC1	-47	-119	33	-31	14*	9.1*	5.8*
CCn1cc(CN2CCCC(C(=O)Nc3ccc(-c4nc5ccccc5[nH]4)cc3)C2)c(C)n1 (configuration not stated)	1	-33	15	15	2	x	x
C[C@@H]1CN([C@@H](C)CO)C(=O)c2cc(C#Cc3ccncc3)cnc2O[C@H]1CN(C)CC1CCOCC1	x	x	-7	x	x	x	x
C[C@@H]1CN([C@H](C)CO)S(=O)(=O)c2ccc(C#Cc3ccc(F)cc3)cc2O[C@H]1CN(C)C(=O)CN(C)C	x	x	-12	x	x	x	x
O=C(C[C@@H]1CC[C@H](NC(=O)CCN2CCCCC2)[C@@H](CO)O1)Nc1ccc(-c2ccccc2)cc1	x	x	-2	x	x	x	x
CCN(CC)C(=O)c1cc2c(=O)c3cc(F)ccc3oc2nc1C	-3	-4	33	-14	9.6*	4	4
COc1ccc2c(c1)CNC2CS(=O)(=O)NCc1ccc(F)cc1 (configuration not stated)	x	x	x	x	-3	x	x
CO[C@@H]1CN(C)C(=O)c2ccc(NC(=O)C3CC3)cc2OC[C@H](C)N(C(=O)c2ccccc2)C[C@H]1C	x	x	-1	x	x	x	x
CS(=O)(=O)c1cccc(C(=O)OCC(=O)c2ccc3c(c2)OCCO3)c1	15	13	x	-1	4	x	x
c1ccc2oc(C3=NNC(=NC4CC4)SC3)cc2c1	-83	-82	x	-17	9.5*	0	6.5*
COc1cc(/C=C2\CC/C(=C\c3ccc(OCCO)c(OC)c3)C2=O)ccc1OCCO	8	-12	x	-8	0	x	x
C[C@@H]1CCCCO[C@H](CN(C)C(=O)CCCN(C)C)[C@H](C)CN([C@H](C)CO)C(=O)c2cc(NS(C)(=O)=O)ccc2O1	x	x	-2	x	x	x	x
COc1ccc(S(=O)(=O)N(C)C[C@@H]2OCCCC[C@H](C)Oc3ccc(NC(=O)Nc4ccc5c(c4)OCO5)cc3C(=O)N([C@H](C)CO)C[C@H]2C)cc1	x	x	2	x	x	x	x
CCCCN(C(=O)Cc1cccs1)c1nnc(-c2cccnc2)s1	-62	-32	60*	-44	11*	7.9*	5.5*
C[C@@H]1CCCCO[C@@H](CN(C)C(=O)Nc2ccc(F)cc2)[C@H](C)CN([C@@H](C)CO)C(=O)c2cc(NC(=O)Nc3ccc(C(F)(F)F)cc3)ccc2O1	x	x	9	x	x	x	x
C/C(NC(=O)c1ccccc1)=C1/C(=O)CC2C1C2(C)C (configuration not stated)	-86	-66	52*	-30	8.0*	19*	5
